BAZ2B inh – BAZ2B (human) inhibition | 360,000 tested, 4.4% active | Q9UIF8 | Potency, µM (series often up to 114 µM), for inactives: top-dose activity change, negative = inhibition, most hits filed as inhibitors | AlphaScreen BAZ2B-H3K14Ac peptide displacement; note: % is set by controls: 0 for no effect and ±100 for the full control effect; nearly all actives have a fitted effect of over 60% in size
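In this displacement format the biotinylated H3(5-23) peptide acetylated at Lys14 serves as ligand at 50 nM, with BAZ2B at 50 nM in PBS pH 7.4 containing 0.01% Tween-20. Donor and acceptor beads are 10 ug/mL final.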
HP1b chromo inh – inhibitors of HP1-beta chromodomain binding to methylated histone tails | AlphaScreen HP1-beta / biotin-H3K9me3 peptide binding | Potency, µM (series often up to 114 µM), for the others: at the top dose activity change, negative = inhibition, most hits filed as inhibitors | 390,000 tested, 0.56% active | AID 540317; note: nearly all actives have a fitted effect of over 70% in size
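Compound inhibition of the preformed complex between 50 nM HP1-beta and 50 nM biotinylated H3K9me3 peptide was read by AlphaScreen. Buffer was PBS pH 7.4 with 0.01% Tween-20. Incubations ran 30 min at room temperature, with 10 ug/mL donor/acceptor beads.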
Sfp inh – blocks B. subtilis Sfp PPTase activity; 310,000 tested, 3.5% active; Biochemical Sfp PPTase activity, qHTS; Potency, µM, inactives show largest response in the series, negative = inhibition, usual class: inhibitors; Q9F4F7;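 note: the enzyme is Sfp with the accession as filed and its product quenches rhodamine fluorescence; 0% = enzyme reaction without inhibitor and -100% = no enzyme wells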
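Sfp 15 nM + cpd, 15 min RT; start w/ rhodamine-CoA 5 uM, BHQ-2-YbbR 12.5 uM (final); 50 mM Hepes pH 7.6, 10 mM MgCl2, 0.01% NP-40, 0.01% BSA; read 525/598 nm at 0 and 30 min.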
L3MBTL1 block – inhibitors of human L3MBTL1; Q9Y468; AID 485360; AlphaScreen L3MBTL1–H3K9me1 peptide binding; 230,000 tested, 0.66% active; Potency, µM (series often up to 57.1 µM), inactives show at the top dose activity, negative = inhibition, usual class: inhibitors; note: % is set by controls: 0 for no effect and ±100 for the full control effect; nearly all actives have a fitted effect of over 60% in size
Target sequence (Q9Y468 whole entry, looked up): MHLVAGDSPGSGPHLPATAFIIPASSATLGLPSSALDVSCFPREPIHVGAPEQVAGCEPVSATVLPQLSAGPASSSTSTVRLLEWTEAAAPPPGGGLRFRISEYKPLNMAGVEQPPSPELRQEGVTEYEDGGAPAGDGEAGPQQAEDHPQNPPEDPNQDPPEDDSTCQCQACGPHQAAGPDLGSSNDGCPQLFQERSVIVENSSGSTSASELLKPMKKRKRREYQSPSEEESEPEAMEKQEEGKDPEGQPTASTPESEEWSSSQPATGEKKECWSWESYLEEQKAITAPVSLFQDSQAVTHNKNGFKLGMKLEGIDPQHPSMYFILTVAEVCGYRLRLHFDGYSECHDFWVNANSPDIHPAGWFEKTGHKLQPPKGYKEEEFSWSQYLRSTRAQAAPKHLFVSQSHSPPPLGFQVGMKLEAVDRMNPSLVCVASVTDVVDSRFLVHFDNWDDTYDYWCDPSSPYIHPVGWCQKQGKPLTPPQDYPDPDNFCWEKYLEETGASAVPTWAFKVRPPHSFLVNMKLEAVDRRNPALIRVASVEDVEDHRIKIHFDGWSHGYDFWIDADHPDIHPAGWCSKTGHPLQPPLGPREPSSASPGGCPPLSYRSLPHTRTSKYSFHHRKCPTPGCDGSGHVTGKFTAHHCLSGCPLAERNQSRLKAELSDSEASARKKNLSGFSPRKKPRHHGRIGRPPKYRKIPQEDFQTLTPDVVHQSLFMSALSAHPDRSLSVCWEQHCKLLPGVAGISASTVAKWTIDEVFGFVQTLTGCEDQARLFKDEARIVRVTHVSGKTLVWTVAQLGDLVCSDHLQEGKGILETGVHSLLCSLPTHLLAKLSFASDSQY
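AlphaScreen proximity signal between nickel-chelate acceptor and streptavidin donor beads (final 10 ug/mL) reports binding of 50 nM L3MBTL1 to 75 nM biotin-H3 K9me1 peptide; complex incubated with compounds 30 min at room temperature; cefsulodin titration as control.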
G9a inh – inhibitors of human histone lysine methyltransferase G9a; 350,000 tested, 8.8% active; G9a H3K9 monomethylation, AlphaScreen, 2 h; Q96KQ7; Potency, µM (titrated, usually from 102 µM), inactives show at the top dose activity, negative = inhibition, hits mostly inhibitors; note: % is set by controls: 0 for no effect and ±100 for the full control effect; nearly all actives have a fitted effect of over 75% in size
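Enzyme 20 nM + cpd, 15 min RT; add b-H3K9 pep 500 nM / SAM 20 uM; 2 h RT; anti-H3K9me1 Ab 0.5 ug/mL + SA donor / anti-rabbit acceptor beads 20 ug/mL each, 10 min; AlphaScreen read.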
JMJD2A Tudor – JMJD2A Tudor domain (human) inhibition; O75164; AlphaScreen JMJD2A-Tudor / H3K4me3 peptide binding; Potency, µM (top dose mostly 114 µM), inactives show top-dose activity change, negative = inhibition, actives largely listed as inhibitors; 390,000 tested, 4.4% active; AID 504339; note: % is set by controls: 0 for no effect and ±100 for the full control effect; nearly all actives have a fitted effect of over 50% in size
Numbers without * were called inactive; ? = inconclusive; · = no result shown; [ ] = remark or other dose. This is a sample that favours compounds with a hit; in the whole collection about 12% have one here. Calls come from the whole dose curve; as a rule, active = well fitted curve in the direction sought with a large enough effect; inconclusive = small, poorly fitted or top-dose-only effect, or another doubt; inactive = no such curve, though single readings can be large; an effect the other way counts as inactive or inconclusive. Potency is the fitted concentration of half-maximal effect.

SMILES	BAZ2B inh	HP1b chromo inh	Sfp inh	L3MBTL1 block	G9a inh	JMJD2A Tudor
CN(C)S(=O)(=O)c1ccc(Cl)c(NC(=O)CN2CCc3ccccc3C2)c1	-38.6%	55.0%	1.4%	-5.7%	44.7µM*	-14.0%
O=C(O)c1cc(NCc2ccc3c(c2)OCO3)ccc1N1CCOCC1	1.8%	-2.1%	2.9%	-6.5%	?	7.4%
Cc1cc(/C=C2\SC(=S)NC2=O)c(C)n1-c1cccc(O)c1	50.1µM*	?	?	-29.4%	39.8µM*	-31.6%[11.4 µM]
Cc1cccc(OCC(=O)Nc2nnc(S(=O)(=O)N3CCc4ccccc43)s2)c1	-27.6%	-1.6%	·	·	?	-25.7%
C/C(=N\NC(=O)c1cc(C2CC2)nc2ccccc12)c1ccc(O)cc1O	3.55µM*	16.7%	8.5%	·	-4.3%	-22.7%
Cc1ccc(C)c(NC(=O)COC(=O)CNC(=O)C2CCCCC2)c1	-5.3%	30.2%	·	12.1%	23.5%[2.33 µM]	-15.8%
C=CCc1cccc(/C=N/c2ncn[nH]2)c1O	-33.5%	11.3%	20.5%	·	-4.0%[12.7 µM]	-17.6%[57.1 µM]
O=S(=O)(Nc1cc(Sc2cccc3cccnc23)c(O)c2ccccc12)c1ccccc1	?	·	10µM*	?	1.58µM*	·
c1csc(-c2cc(N3CCCCC3)c3ccccc3n2)c1	91.7%	159.1%	-17.5%	·	287.4%	116.9%
CCN(CC)c1ccc(C2Nc3cccc4cccc(c34)N2)c(O)c1	11.2µM*	?	-14.0%	?	31.6µM*	35.5µM*
Cc1c(Cl)c(C(=O)Nc2nc3ccccc3n2CCN2CCCCC2)nn1C	?	·	?	·	9.8%	·
COc1ccc(NC2CCCN(C(=O)c3cc(CC(C)C)nc(N)n3)C2)cc1 (centres undefined)	-30.2%	16.5%	-2.3%	·	44.7µM*	-21.5%
CC(C)CN(CC(C)C)S(=O)(=O)N1CCC(C(=O)NCCc2ccc(Cl)cc2)CC1	-2.9%	17.3%	26.0%	·	8.2%[59 µM]	-6.1%
CCCCC(=O)Nc1ccc(S(=O)(=O)N2CCCCC2c2cccnc2)cc1 (centres undefined)	-13.3%	31.1%	6.9%	·	38.3%	-10.2%
Cc1ccc2c(c1)C(c1ccccc1)N(C(=O)c1ccc(Br)cc1)CC(=O)N2 (centres undefined)	?	22.1%	-12.0%	·	6.1%	-34.2%
Cc1cc(/C=C(\C#N)C(=O)N2CCOCC2)c(C)n1C1CCCC1	-17.8%	16.3%	-13.1%	-8.3%	?	-27.5%
CCOC(=O)C1CCCN(C2CC(=O)N(c3ccc(N4C(=O)CC(N5CCCC(C(=O)OCC)C5)C4=O)cc3)C2=O)C1 (centres undefined)	50.1µM*	41.7%	-27.7%	-1.4%[11.4 µM]	31.6µM*	-2.9%
Cc1ccccc1NC1c2ccccc2C(=O)N1Cc1ccco1 (centres undefined)	?	16.4%	28.2µM*	·	44.7µM*	-32.4%
Cn1c(-c2ccccc2)c(C(=O)CC#N)c2ccccc21	-8.6%	19.8%	13.4%	10.9%	-0.6%	-5.0%
COc1ccc(N2CCN(CCNC(=O)c3ccc4c(c3)[nH]c(=S)n3c5ccccc5nc43)CC2)cc1	?	4.9%	20.2%	-10.8%	50.1µM*	?
c1nnc(NC2=NCCC2)s1	-3.8%	-6.2%	?	·	?	8.91µM*
NC(=O)c1cc[n+](CC2=C(C(=O)O)N3C(=O)[C@@H](NC(=O)[C@@H](c4ccccc4)S(=O)(=O)[O-])[C@H]3SC2)cc1	·	·	·	·	3.77µM*	·
COc1ccc(-n2c(SCC(=O)NC3CC3)nc3ccccc3c2=O)cc1OC	6.5%	39.0%	·	-6.5%	12.8%[59 µM]	4.7%
O=C(COC(=O)CNC(=O)c1ccccc1F)Nc1nnc(-c2ccccc2)o1	-37.6%	48.3%	·	-1.6%	56.2µM*	-27.9%
COc1cc(C2CC(=O)Nc3cc4c(cc32)OCCO4)cc(Br)c1OC (centres undefined)	5.9%	39.5%	·	·	5.6%[59 µM]	-8.6%
SMILES	BAZ2B inh	HP1b chromo inh	Sfp inh	L3MBTL1 block	G9a inh	JMJD2A Tudor
O=C(N/N=C/c1ccccn1)c1sc2ccccc2c1Cl	39.8µM*	90.7%	-10.0%	?	·	?
COc1ccc(OC)c(C2NC(=O)CCC2[N+](=O)[O-])c1 (centres undefined)	-16.3%	31.6%	2.0%	·	19.2%	-7.2%
Cc1sc(-n2c(C)cc(/C=C3\SC(=S)NC3=O)c2C)c(C#N)c1C	86.2%	?	-10.3%	50.0%	?	39.8µM*
CC(C)OC(=O)Cn1c(-c2ccccc2)c(-c2ccccc2)nnc1=O	-15.2%	42.3%	4.4%	·	·	-9.8%
COc1ccc(-c2sc(Nc3ccccc3)n[n+]2C)c(C)c1C	7.9%[57.1 µM]	13.4%	1.1%	-2.3%	·	-17.4%
O=C(Cc1ccc([N+](=O)[O-])cc1)c1c(O)cc(O)cc1O	-27.7%	9.8%	13.2%	-22.0%	50.1µM*	-34.7%
CN(C(=O)COC(=O)c1cccc(Cl)c1)C1CCS(=O)(=O)C1 (centres undefined)	-0.6%	39.2%	·	-1.1%	-7.1%[12.7 µM]	-8.1%
CN1CCN(c2ncc3c(n2)CCN(Cc2ccccc2Cl)C3)CC1	?	-10.4%	·	·	?	79.4µM*
O=C1/C(=C/N(C(=O)c2ccco2)c2ccc(Cl)cc2)Sc2ccccc21	-38.4%	-20.0%	8.1%	-7.8%	-2.7%[59 µM]	?
CN1CCc2c(sc(NC(=O)c3ccc(S(=O)(=O)N4CCCC4)cc3)c2C(N)=O)C1	-2.3%	24.5%	20.6%	·	15.1%	-9.9%
Cc1nc(N/C(N)=N/S(=O)(=O)c2ccccc2)nc2ccccc12	·	6.2%[57 µM]	·	-0.2%	·	-17.9%
CCCCn1c(=O)[nH]c(=O)c2c1nc(-c1ccncc1)n2CCOC	6.7%	30.8%	11.2%	-6.6%	8.8%[12.7 µM]	-8.4%
Nc1ccc(Nc2ccccc2N)cc1	35.5µM*	?	2.8%	-2.4%	?	50.1µM*
O=[N+]([O-])c1cc(/C=N/Nc2nc3ccccc3[nH]2)c(O)cc1O	20µM*	?	-21.1%	?	50.1µM*	28.2µM*
CO[C@@]1(NC(=O)Cc2cccs2)C(=O)N2C(C(=O)O)=C(COC(N)=O)CS[C@@H]21	50.1µM*	13.8%	-22.9%	?	?	56.2µM*
CCOC(=O)c1sc(NC(=O)/C=C/c2cnn(CC)c2C)c(C(=O)OCC)c1C	6.2%	-12.7%	25.1µM*	3.6%	?	-11.5%
CC(C)(C)C1CCC(=NNC(=O)C2COc3ccccc3O2)CC1 (centres undefined)	0.2%	52.6%	·	4.9%	13.3%[59 µM]	-5.5%
